Columns and labels:
[1] = target: Ras-related protein Rab-11B (UniProt Q15907); assay: cross-link between two proteins; co-fractionation; cross-linking mass spectrometry
[2] = target: AP-1 complex subunit mu-1 (UniProt Q9BXS5); assay: co-fractionation; cross-linking mass spectrometry
[3] = target: Endoplasmic reticulum membrane protein complex subunit 7 (UniProt Q9NPA0); assay: cross-link between two proteins; affinity purification or IP with mass spectrometry; cross-linking mass spectrometry
[4] = target: Thioredoxin-related transmembrane protein 1 (UniProt Q9H3N1); assay: as above
Chain of Thioredoxin-related transmembrane protein 1 (Q9H3N1 whole entry): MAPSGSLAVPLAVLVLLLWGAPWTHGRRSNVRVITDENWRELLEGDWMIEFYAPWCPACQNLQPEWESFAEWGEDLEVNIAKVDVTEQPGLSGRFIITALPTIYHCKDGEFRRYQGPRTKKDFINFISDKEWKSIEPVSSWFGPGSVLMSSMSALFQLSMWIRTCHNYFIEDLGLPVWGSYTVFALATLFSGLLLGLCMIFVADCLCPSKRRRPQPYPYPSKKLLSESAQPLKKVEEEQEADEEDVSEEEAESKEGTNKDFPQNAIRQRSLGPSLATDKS

[5] = target: Cytochrome c oxidase assembly factor 7 (UniProt Q96BR5); assay: as above
[6] = target: ATP synthase peripheral stalk subunit OSCP, mitochondrial (UniProt P48047); assay: cross-link between two proteins; cross-linking mass spectrometry
Chain of ATP synthase peripheral stalk subunit OSCP, mitochondrial (P48047 whole entry): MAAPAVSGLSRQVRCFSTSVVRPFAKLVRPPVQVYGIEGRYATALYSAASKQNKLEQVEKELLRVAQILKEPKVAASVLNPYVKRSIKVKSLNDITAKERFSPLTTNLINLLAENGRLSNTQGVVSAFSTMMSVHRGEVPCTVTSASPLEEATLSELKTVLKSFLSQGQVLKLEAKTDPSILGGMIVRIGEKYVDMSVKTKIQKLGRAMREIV

[7] = target: Malate dehydrogenase, mitochondrial (UniProt P40926); assay: as above
[8] = target: NAD kinase 2, mitochondrial (UniProt Q4G0N4); assay: co-fractionation; co-fractionation; cross-linking mass spectrometry
[9] = target: Large ribosomal subunit protein bL12m (UniProt P52815); assay: cross-link between two proteins; affinity purification or IP with mass spectrometry; cross-linking mass spectrometry
[10] = target: Propionyl-CoA carboxylase beta chain, mitochondrial (UniProt P05166); assay: co-fractionation; co-fractionation; cross-linking mass spectrometry
[11] = target: Pyruvate dehydrogenase E1 component subunit beta, mitochondrial (UniProt P11177); assay: cross-link between two proteins; co-fractionation; cross-linking mass spectrometry
14-3-3 protein eta = 14-3-3 protein eta (UniProt P68510); assay: cross-link between two proteins; cross-linking mass spectrometry
14-3-3 protein theta = 14-3-3 protein theta (UniProt P68254); assay: as above
[12] = target: 10 kDa heat shock protein, mitochondrial (UniProt P61604); assay: as above
Chain of 10 kDa heat shock protein, mitochondrial (P61604 whole entry): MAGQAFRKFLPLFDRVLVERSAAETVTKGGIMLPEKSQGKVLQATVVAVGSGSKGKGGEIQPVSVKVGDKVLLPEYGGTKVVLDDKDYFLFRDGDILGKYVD

[13] = target: Aldehyde dehydrogenase, mitochondrial (UniProt P05091); assay: as above
[14] = target: NADH-ubiquinone oxidoreductase 75 kDa subunit, mitochondrial (UniProt P28331); assay: as above
[15] = target: Dolichyl-diphosphooligosaccharide--protein glycosyltransferase subunit STT3B (UniProt Q8TCJ2); assay: cross-linking mass spectrometry
[16] = target: Dolichyl-diphosphooligosaccharide--protein glycosyltransferase subunit 2 (UniProt P04844); assay: co-fractionation; co-fractionation; cross-linking mass spectrometry
Calnexin = Calnexin (UniProt P27824); assay: cross-link between two proteins; affinity purification or IP with mass spectrometry; cross-linking mass spectrometry
Chain of Calnexin (P27824 whole entry): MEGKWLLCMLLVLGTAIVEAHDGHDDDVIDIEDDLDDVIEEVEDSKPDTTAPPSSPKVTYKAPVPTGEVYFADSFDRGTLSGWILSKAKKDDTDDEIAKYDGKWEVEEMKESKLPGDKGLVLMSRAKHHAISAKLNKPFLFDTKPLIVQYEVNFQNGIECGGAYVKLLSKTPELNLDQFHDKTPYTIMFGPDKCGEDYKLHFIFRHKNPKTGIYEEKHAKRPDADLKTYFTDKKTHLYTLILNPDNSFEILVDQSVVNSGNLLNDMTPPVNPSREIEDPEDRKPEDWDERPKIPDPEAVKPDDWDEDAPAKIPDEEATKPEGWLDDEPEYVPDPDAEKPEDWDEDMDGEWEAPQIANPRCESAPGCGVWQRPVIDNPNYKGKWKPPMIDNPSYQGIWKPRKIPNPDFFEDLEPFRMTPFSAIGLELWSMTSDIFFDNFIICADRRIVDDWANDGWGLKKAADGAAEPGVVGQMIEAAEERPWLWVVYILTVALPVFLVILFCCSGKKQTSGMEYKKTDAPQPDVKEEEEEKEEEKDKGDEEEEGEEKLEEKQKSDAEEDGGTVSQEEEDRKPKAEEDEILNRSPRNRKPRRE

[17] = target: ATP synthase F(1) complex subunit alpha, mitochondrial (UniProt P25705); assay: cross-link between two proteins; cross-linking mass spectrometry
[18] = target: Complement component 1 Q subcomponent-binding protein, mitochondrial (UniProt Q07021); assay: as above
Chain of Complement component 1 Q subcomponent-binding protein, mitochondrial (Q07021 whole entry): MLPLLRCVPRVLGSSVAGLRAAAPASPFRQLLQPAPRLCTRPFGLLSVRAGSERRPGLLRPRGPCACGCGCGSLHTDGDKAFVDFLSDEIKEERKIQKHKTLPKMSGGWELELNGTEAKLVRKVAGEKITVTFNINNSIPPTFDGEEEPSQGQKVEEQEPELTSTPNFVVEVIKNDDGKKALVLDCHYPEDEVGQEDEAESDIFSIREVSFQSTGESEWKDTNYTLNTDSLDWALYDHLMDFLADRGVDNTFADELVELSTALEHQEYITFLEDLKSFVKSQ

[19] = target: AP-1 complex subunit beta-1 (UniProt Q10567); assay: cross-link between two proteins; co-fractionation; cross-linking mass spectrometry
Chain of AP-1 complex subunit beta-1 (Q10567 whole entry, one chain of several): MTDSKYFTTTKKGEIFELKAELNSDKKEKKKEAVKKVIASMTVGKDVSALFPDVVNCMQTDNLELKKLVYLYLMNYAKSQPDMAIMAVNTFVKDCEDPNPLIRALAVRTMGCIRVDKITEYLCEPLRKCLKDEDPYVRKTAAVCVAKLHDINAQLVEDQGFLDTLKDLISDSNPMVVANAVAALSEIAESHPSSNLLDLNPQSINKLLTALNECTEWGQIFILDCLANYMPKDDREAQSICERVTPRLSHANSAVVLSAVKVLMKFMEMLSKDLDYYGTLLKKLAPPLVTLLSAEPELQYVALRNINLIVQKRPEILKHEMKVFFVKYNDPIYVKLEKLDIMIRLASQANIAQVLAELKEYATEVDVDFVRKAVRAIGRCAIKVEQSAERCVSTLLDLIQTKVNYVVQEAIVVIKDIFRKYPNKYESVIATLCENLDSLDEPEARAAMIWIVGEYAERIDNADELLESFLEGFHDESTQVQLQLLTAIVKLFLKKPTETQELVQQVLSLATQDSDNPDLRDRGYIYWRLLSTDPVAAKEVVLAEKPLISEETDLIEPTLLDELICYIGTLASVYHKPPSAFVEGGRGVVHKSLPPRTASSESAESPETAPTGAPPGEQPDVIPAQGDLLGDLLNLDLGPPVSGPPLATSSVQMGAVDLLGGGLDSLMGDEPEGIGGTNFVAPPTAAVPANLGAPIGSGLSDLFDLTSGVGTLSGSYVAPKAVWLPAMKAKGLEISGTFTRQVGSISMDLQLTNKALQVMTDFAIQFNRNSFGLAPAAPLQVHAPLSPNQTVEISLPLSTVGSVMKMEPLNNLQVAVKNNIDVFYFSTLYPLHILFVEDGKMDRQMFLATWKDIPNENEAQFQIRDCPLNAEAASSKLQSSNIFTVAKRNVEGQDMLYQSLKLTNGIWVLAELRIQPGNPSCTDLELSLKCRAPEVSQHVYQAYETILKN

[20] = target: AP-2 complex subunit beta (UniProt P63010); assay: as above
[21] = target: Large ribosomal subunit protein bL12m (UniProt P52815); assay: cross-linking mass spectrometry
[22] = target: 3-hydroxyacyl-CoA dehydrogenase type-2 (UniProt Q99714); assay: cross-link between two proteins; cross-linking mass spectrometry
[23] = target: Methylcrotonoyl-CoA carboxylase beta chain, mitochondrial (UniProt Q9HCC0); assay: as above
[24] = target: Mitochondrial 10-formyltetrahydrofolate dehydrogenase (UniProt Q3SY69); assay: as above
[25] = target: Polyribonucleotide nucleotidyltransferase 1, mitochondrial (UniProt Q8TCS8); assay: as above
[26] = target: Pyrroline-5-carboxylate reductase 2 (UniProt Q96C36); assay: as above
[27] = target: Spectrin alpha chain, non-erythrocytic 1 (UniProt Q13813); assay: as above
[28] = target: ATPase family AAA domain-containing protein 3A (UniProt Q9NVI7); assay: cross-link between two proteins; affinity purification or IP with mass spectrometry; cross-linking mass spectrometry
[29] = target: Cytochrome c oxidase assembly factor 4 homolog, mitochondrial (UniProt Q9NYJ1); assay: as above
[30] = target: MICOS complex subunit MIC19 (UniProt Q9NX63); assay: as above
[31] = target: MICOS complex subunit MIC25 (UniProt Q9BRQ6); assay: as above
[32] = target: Serine/threonine-protein phosphatase PGAM5, mitochondrial (UniProt Q96HS1); assay: as above
Chain of Serine/threonine-protein phosphatase PGAM5, mitochondrial (Q96HS1 whole entry): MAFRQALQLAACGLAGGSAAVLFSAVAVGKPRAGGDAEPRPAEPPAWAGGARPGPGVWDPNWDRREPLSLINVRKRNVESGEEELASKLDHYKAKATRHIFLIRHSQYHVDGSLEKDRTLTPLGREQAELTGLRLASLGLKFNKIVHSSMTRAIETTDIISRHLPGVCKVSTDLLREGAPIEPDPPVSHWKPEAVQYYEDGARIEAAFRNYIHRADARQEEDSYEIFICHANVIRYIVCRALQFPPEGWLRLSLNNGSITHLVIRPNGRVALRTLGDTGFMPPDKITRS

[33] = target: TIM double twin CX3C motif protein (UniProt Q96C01); assay: as above
Chain of TIM double twin CX3C motif protein (Q96C01 whole entry): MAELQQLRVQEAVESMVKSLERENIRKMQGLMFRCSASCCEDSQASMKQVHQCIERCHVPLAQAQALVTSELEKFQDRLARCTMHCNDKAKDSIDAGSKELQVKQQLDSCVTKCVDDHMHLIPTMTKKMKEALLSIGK

[34] = target: Cytochrome c oxidase subunit 6C (UniProt P09669); assay: cross-link between two proteins; cross-linking mass spectrometry
[35] = target: Trifunctional enzyme subunit alpha, mitochondrial (UniProt P40939); assay: as above
Chain of Trifunctional enzyme subunit alpha, mitochondrial (P40939 whole entry): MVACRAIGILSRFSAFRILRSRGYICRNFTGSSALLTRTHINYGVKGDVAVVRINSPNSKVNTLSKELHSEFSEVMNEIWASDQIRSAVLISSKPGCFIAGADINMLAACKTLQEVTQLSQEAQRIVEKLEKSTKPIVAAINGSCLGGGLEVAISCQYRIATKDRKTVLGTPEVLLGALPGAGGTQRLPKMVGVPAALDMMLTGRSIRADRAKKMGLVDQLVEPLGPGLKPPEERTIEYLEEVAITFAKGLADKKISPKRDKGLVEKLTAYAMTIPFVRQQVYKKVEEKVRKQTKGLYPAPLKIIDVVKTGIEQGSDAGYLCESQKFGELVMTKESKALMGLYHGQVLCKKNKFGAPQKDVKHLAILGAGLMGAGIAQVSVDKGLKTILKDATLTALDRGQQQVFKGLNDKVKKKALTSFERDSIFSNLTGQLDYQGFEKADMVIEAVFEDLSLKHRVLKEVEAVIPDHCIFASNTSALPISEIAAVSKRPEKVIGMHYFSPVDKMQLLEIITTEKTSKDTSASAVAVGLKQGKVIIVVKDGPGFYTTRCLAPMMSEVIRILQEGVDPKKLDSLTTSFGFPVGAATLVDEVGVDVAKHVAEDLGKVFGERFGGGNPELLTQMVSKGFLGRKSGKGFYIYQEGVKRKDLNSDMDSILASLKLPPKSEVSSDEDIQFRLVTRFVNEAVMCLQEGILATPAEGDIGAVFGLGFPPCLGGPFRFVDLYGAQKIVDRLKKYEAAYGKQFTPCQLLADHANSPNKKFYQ

[36] = target: Solute carrier family 25 member 3 (UniProt Q00325); assay: co-fractionation; co-fractionation; cross-linking mass spectrometry
Chain of Solute carrier family 25 member 3 (Q00325 whole entry): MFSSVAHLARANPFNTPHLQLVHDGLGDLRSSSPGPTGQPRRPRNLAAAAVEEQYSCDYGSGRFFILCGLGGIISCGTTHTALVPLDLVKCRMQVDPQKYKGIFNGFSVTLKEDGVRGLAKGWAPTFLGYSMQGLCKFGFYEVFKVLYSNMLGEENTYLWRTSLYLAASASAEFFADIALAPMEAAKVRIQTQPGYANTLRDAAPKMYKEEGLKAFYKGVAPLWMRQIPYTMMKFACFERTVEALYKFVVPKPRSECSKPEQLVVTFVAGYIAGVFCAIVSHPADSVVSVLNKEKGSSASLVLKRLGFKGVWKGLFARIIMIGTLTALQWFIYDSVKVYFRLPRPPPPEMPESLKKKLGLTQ

[37] = target: ATP synthase F(0) complex subunit e, mitochondrial (UniProt P56385); assay: cross-link between two proteins; cross-linking mass spectrometry
[38] = target: ATP synthase peripheral stalk subunit b, mitochondrial (UniProt P24539); assay: co-fractionation; co-fractionation; cross-linking mass spectrometry
[39] = target: Cytochrome c oxidase subunit 4 isoform 1, mitochondrial (UniProt P13073); assay: cross-link between two proteins; affinity purification or IP with mass spectrometry; cross-linking mass spectrometry
[40] = target: Ras-related protein Rab-1B (UniProt Q9H0U4); assay: cross-link between two proteins; co-fractionation; cross-linking mass spectrometry
[41] = target: Myeloid-derived growth factor (UniProt Q969H8); assay: cross-linking mass spectrometry
[42] = target: Peptidyl-prolyl cis-trans isomerase B (UniProt P23284); assay: cross-link between two proteins; cross-linking mass spectrometry
[43] = target: Neutral alpha-glucosidase AB (UniProt Q14697); assay: cross-link between two proteins; co-fractionation; cross-linking mass spectrometry
[44] = target: Electron transfer flavoprotein subunit beta (UniProt P38117); assay: co-fractionation; co-fractionation; cross-linking mass spectrometry
[45] = target: Cytochrome b-c1 complex subunit 2, mitochondrial (UniProt P22695); assay: as above
[46] = target: Cytochrome b-c1 complex subunit 7 (UniProt P14927); assay: cross-link between two proteins; cross-linking mass spectrometry
[47] = target: Cytochrome b-c1 complex subunit Rieske, mitochondrial (UniProt P47985); assay: co-fractionation; co-fractionation; cross-linking mass spectrometry
[48] = target: ATP synthase F(1) complex subunit epsilon, mitochondrial (UniProt P56381); assay: cross-link between two proteins; cross-linking mass spectrometry
Chain of ATP synthase F(1) complex subunit epsilon, mitochondrial (P56381 whole entry, one chain of several): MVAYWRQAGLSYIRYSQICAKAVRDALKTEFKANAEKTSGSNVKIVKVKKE

[49] = target: ATPase inhibitor, mitochondrial (UniProt Q9UII2); assay: as above
Chain of ATPase inhibitor, mitochondrial (Q9UII2 whole entry): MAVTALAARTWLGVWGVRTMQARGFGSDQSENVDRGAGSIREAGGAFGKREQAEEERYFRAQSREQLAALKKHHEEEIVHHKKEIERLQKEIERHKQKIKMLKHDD

Frataxin, mitochondrial = Frataxin, mitochondrial (UniProt Q16595); assay: as above
[50] = target: Trifunctional enzyme subunit beta, mitochondrial (UniProt P55084); assay: as above
[51] = target: Mitochondrial import inner membrane translocase subunit Tim29 (UniProt Q9BSF4); assay: cross-link between two proteins; affinity purification or IP with mass spectrometry; cross-linking mass spectrometry
[52] = target: Cytochrome b-c1 complex subunit 1, mitochondrial (UniProt P31930); assay: co-fractionation; co-fractionation; cross-linking mass spectrometry
Syntaxin-8 = Syntaxin-8 (UniProt Q9UNK0); assay: cross-link between two proteins; affinity purification or IP with mass spectrometry; cross-linking mass spectrometry
Chain of Syntaxin-8 (Q9UNK0 whole entry): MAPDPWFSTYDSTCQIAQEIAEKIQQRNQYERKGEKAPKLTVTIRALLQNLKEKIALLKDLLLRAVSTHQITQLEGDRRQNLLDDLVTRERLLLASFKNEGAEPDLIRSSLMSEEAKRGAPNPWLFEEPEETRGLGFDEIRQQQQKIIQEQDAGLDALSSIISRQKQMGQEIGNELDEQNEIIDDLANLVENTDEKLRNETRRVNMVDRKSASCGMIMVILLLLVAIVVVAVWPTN

[53] = target: MICOS complex subunit MIC60 (UniProt Q16891); assay: cross-link between two proteins; cross-linking mass spectrometry
[54] = target: Endoplasmic reticulum resident protein 29 (UniProt P30040); assay: cross-link between two proteins; affinity purification or IP with mass spectrometry; cross-linking mass spectrometry
[55] = target: Leucine-rich repeat-containing protein 59 (UniProt Q96AG4); assay: as above
[56] = target: Transmembrane emp24 domain-containing protein 9 (UniProt Q9BVK6); assay: as above
[57] = target: BLOC-1-related complex subunit 7 (UniProt Q96B45); assay: cross-link between two proteins; co-fractionation; cross-linking mass spectrometry
Chain of BLOC-1-related complex subunit 7 (Q96B45 whole entry, one chain of several): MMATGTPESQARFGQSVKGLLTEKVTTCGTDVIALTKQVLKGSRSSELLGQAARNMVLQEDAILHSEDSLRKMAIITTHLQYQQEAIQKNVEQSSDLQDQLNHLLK

14-3-3 protein epsilon = 14-3-3 protein epsilon (UniProt P62258); assay: cross-link between two proteins; cross-linking mass spectrometry
Chain of 14-3-3 protein epsilon (P62258 whole entry): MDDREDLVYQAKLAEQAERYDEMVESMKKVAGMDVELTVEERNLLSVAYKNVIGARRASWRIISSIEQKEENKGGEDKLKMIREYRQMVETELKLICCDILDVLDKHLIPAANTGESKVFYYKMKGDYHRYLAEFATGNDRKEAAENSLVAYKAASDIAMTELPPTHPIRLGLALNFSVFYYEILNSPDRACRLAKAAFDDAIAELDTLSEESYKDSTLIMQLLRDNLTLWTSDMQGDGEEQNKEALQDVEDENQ

14-3-3 protein gamma = 14-3-3 protein gamma (UniProt P61981); assay: as above

Chain of Cytochrome c, P99999 (P99999 whole entry): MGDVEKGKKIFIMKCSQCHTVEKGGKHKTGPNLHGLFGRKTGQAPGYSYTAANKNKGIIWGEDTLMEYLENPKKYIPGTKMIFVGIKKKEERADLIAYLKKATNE

Ras-related protein Rab-11A, P62491
listed as a hit [1]: yes

AP-1 complex subunit beta-1, Q10567
listed as a hit [2]: yes

ER membrane protein complex subunit 1, Q8N766
listed as a hit [3]: yes | listed as a hit [4]: yes

Tetratricopeptide repeat protein 19, mitochondrial, Q6DKK2
listed as a hit [5]: yes

Citrate synthase, mitochondrial, O75390
listed as a hit [6]: yes | listed as a hit [7]: yes | listed as a hit [8]: yes

Mitochondrial import inner membrane translocase subunit TIM50, Q3ZCQ8
listed as a hit [5]: yes

Heterogeneous nuclear ribonucleoproteins C1/C2, P07910
listed as a hit [9]: yes

Propionyl-CoA carboxylase alpha chain, mitochondrial, P05165
listed as a hit [10]: yes

Pyruvate dehydrogenase E1 component subunit alpha, somatic form, mitochondrial, P08559
listed as a hit [7]: yes | listed as a hit [11]: yes

14-3-3 protein zeta/delta, P63101
listed as a hit (14-3-3 protein eta): yes | listed as a hit (14-3-3 protein theta): yes

Myristoylated alanine-rich C-kinase substrate, P29966
listed as a hit [5]: yes

Aspartate aminotransferase, mitochondrial, P00505
listed as a hit [12]: yes | listed as a hit [13]: yes | listed as a hit [7]: yes | listed as a hit [14]: yes

Dolichyl-diphosphooligosaccharide--protein glycosyltransferase subunit 1, P04843
listed as a hit [15]: yes | listed as a hit [16]: yes | listed as a hit (Calnexin): yes

NADPH:adrenodoxin oxidoreductase, mitochondrial, P22570
listed as a hit [12]: yes | listed as a hit [17]: yes | listed as a hit [18]: yes | listed as a hit [7]: yes

AP-2 complex subunit alpha-1, O95782
listed as a hit [19]: yes | listed as a hit [20]: yes

Stress-70 protein, mitochondrial, P38646
listed as a hit [21]: yes | listed as a hit [12]: yes | listed as a hit [22]: yes | listed as a hit [18]: yes | listed as a hit [7]: yes | listed as a hit [23]: yes | listed as a hit [24]: yes | listed as a hit [25]: yes | listed as a hit [26]: yes | listed as a hit [27]: yes

Cytochrome c oxidase assembly factor 7, Q96BR5
listed as a hit [28]: yes | listed as a hit [29]: yes | listed as a hit [30]: yes | listed as a hit [31]: yes | listed as a hit [32]: yes | listed as a hit [33]: yes

ADP/ATP translocase 2, P05141
listed as a hit [34]: yes | listed as a hit [7]: yes | listed as a hit [35]: yes | listed as a hit [36]: yes

Cytochrome c oxidase assembly factor 6 homolog, Q5JTJ3
listed as a hit [5]: yes

Dynamin-like GTPase OPA1, mitochondrial, O60313
listed as a hit [5]: yes

ATP synthase F(0) complex subunit g, mitochondrial, O75964
listed as a hit [37]: yes | listed as a hit [35]: yes | listed as a hit [38]: yes | listed as a hit [39]: yes

Ras-related protein Rab-1A, P62820
listed as a hit [40]: yes

Glucosidase 2 subunit beta, P14314
listed as a hit [41]: yes | listed as a hit [42]: yes | listed as a hit [43]: yes

Dolichol-phosphate mannosyltransferase subunit 1, O60762
listed as a hit (Calnexin): yes

Dolichyl-diphosphooligosaccharide--protein glycosyltransferase subunit 2, P04844
listed as a hit (Calnexin): yes

Cytochrome c oxidase copper chaperone, Q14061
listed as a hit [5]: yes

Electron transfer flavoprotein subunit alpha, mitochondrial, P13804
listed as a hit [44]: yes

Cytochrome c1, heme protein, mitochondrial, P08574
listed as a hit [45]: yes

Cytochrome b-c1 complex subunit 8, O14949
listed as a hit [46]: yes | listed as a hit [47]: yes

ATP synthase F(1) complex subunit alpha, mitochondrial, P25705
listed as a hit [12]: yes | listed as a hit [48]: yes | listed as a hit [49]: yes | listed as a hit (Frataxin, mitochondrial): yes | listed as a hit [7]: yes | listed as a hit [35]: yes | listed as a hit [50]: yes

Mitochondrial import inner membrane translocase subunit Tim10, P62072
listed as a hit [51]: yes

Cytochrome b-c1 complex subunit 2, mitochondrial, P22695
listed as a hit [52]: yes

Flotillin-1, O75955
listed as a hit (Syntaxin-8): yes

Cytochrome c oxidase assembly factor SCO2, O43819
listed as a hit [5]: yes

Cytochrome c, P99999
listed as a hit [53]: yes | listed as a hit [5]: yes

Calnexin, P27824
listed as a hit [54]: yes | listed as a hit [55]: yes | listed as a hit [4]: yes | listed as a hit [56]: yes

Biogenesis of lysosome-related organelles complex 1 subunit 1, P78537
listed as a hit [57]: yes

14-3-3 protein theta, P27348
listed as a hit (14-3-3 protein epsilon): yes | listed as a hit (14-3-3 protein gamma): yes
